This note sets out measurements from PubChem BioAssay (NCI).

This is part of a sample that, as a whole, favours compounds with a hit. Of some 79,000 tested, about 15% had one in any assay. Unmarked numbers belong to inactive results. Calls of active or inactive are those of the source. Cut-off read from the data, not from the text of the source: active = growth inhibition above about 70%; inactive = the rest.

Assay [1] in a line: NCI Yeast Anticancer Drug Screen. Data for the rad50 strain (AID 155).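 Note: 0% = growth of vehicle-only cultures of the same strain.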 As to conditions: S. cerevisiae rad50 strain growth inhibition, active compounds read high. The essentials:
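Readout: growth inhibition relative to vehicle-treated cultures. Compound exposure was carried out in a genetically defined yeast strain deficient in DNA damage repair.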

Assay [2] can be described thus: NCI Yeast Anticancer Drug Screen. Data for the mec2-1 strain (AID 157). Particulars: S. cerevisiae mec2-1 strain, active compounds read high. The essentials: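 Cells of the genetically defined mec2-1 yeast strain are incubated with test compound. Inhibition of growth is calculated against vehicle-treated controls.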
The nature of assay [3]: NCI Yeast Anticancer Drug Screen. Data for the sgs1 mgt1 strain (AID 161).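 Note: 0% = growth of cultures given vehicle only.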 As to conditions: S. cerevisiae sgs1 mgt1 strain, active compounds read high. The procedure, abridged: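 Read-out: growth inhibition vs vehicle controls. Cells: mutant yeast strain deficient in DNA damage repair.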
The nature of assay [4]: NCI Yeast Anticancer Drug Screen. Data for the cln2 rad14 strain (AID 165).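 Note: 0% = growth equal to vehicle treated cultures.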 Particulars: S. cerevisiae cln2 rad14 strain, active compounds read high. The procedure, abridged: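 The screen exposed genetically defined yeast (cln2 rad14) to test compounds and scored growth inhibition relative to vehicle-treated controls.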
A short description of assay [5]: NCI Yeast Anticancer Drug Screen. Data for the bub3 strain (AID 167). Particulars: S. cerevisiae bub3 mutant strain, active compounds read high. The procedure, abridged:
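Readout: yeast growth inhibition, expressed relative to vehicle-only wells. The test organism is a mutant strain from a panel with lesions in DNA repair or checkpoint genes.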

Assay [6] is described as follows: NCI Yeast Anticancer Drug Screen. Data for the mlh1 rad18 strain (AID 175). Particulars: S. cerevisiae mlh1 rad18 strain growth inhibition, active compounds read high. The procedure, abridged: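 Compound-treated yeast growth, normalised to vehicle controls. Strain bears defined DNA repair mutations.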
Where [7] appears, read: at 5.0 µM (retest, dose inferred, filed as 0.5).
The mark [8] stands for this setting: at 50.0 µM (retest, dose inferred, filed as 5.0).

As to `Cc1ccc(SSCCCCS(=O)O)cc1`, the growth inhibition in assay [1] (setting [7]) is -2%; in assay [1] (setting [8]), 33%; in assay [1] (at 50.0 µM) it was 65.7%; in assay [2] (setting [7]), 4%; in assay [2] (setting [8]), 85% (active); in assay [2] (at 50.0 µM), 62.2%. The growth inhibition in assay [3] (setting [7]) is 5%; in assay [3] (setting [8]), 91% (active); in assay [3] (at 50.0 µM) it was 82.8% (active); in assay [4] (setting [7]) it was -5%; in assay [4] (setting [8]), 64%; in assay [4] (at 50.0 µM), 84.9% (active). For the same molecule, the growth inhibition in assay [5] (setting [7]) was 13%; in assay [5] (setting [8]) it was 88% (active); in assay [5] (at 50.0 µM), 80.3% (active); in assay [6] (setting [7]) it was 1%; in assay [6] (setting [8]) it was 80% (active); in assay [6] (at 50.0 µM), 91.8% (active).
Turning to `O=C1C(=O)N(c2ccccc2)N=C1N=Nc1ccccc1`, the growth inhibition is 4% in assay [1] (setting [7]); 33% in assay [1] (setting [8]); 90.4% (active) in assay [1] (at 50.0 µM); 8% in assay [2] (setting [7]); 80% (active) in assay [2] (setting [8]); 86.7% (active) in assay [2] (at 50.0 µM). For the same molecule, the growth inhibition is 14% in assay [3] (setting [7]); 63% in assay [3] (setting [8]); 96.2% (active) in assay [3] (at 50.0 µM); 2% in assay [4] (setting [7]); 43% in assay [4] (setting [8]); 41.8% in assay [4] (at 50.0 µM). The growth inhibition in assay [5] (setting [7]) was 14%; in assay [5] (setting [8]), 73% (active); in assay [5] (at 50.0 µM), 69%; in assay [6] (setting [7]), 14%; in assay [6] (setting [8]), 77% (active); in assay [6] (at 50.0 µM), 56%.
As for `O=C(Cc1ccccc1)NC(C(=O)c1ccccc1)c1ccccc1` (stereo not given), the growth inhibition in assay [1] (setting [7]) is 36%; in assay [1] (setting [8]), 55%; in assay [1] (at 50.0 µM), 75.5% (active); in assay [2] (setting [7]), 21%; in assay [2] (setting [8]) it was 40%; in assay [2] (at 50.0 µM), 31.1%. Further, the growth inhibition in assay [3] (setting [7]) was 36%; in assay [3] (setting [8]), 47%; in assay [3] (at 50.0 µM) it was 72.2% (active); in assay [4] (setting [7]) it was 25%; in assay [4] (setting [8]) it was 26%; in assay [4] (at 50.0 µM), 57%. The growth inhibition in assay [5] (setting [7]) is 48%; in assay [5] (setting [8]), 72% (active); in assay [5] (at 50.0 µM), 83.2% (active); in assay [6] (setting [7]), 35%; in assay [6] (setting [8]), 53%; in assay [6] (at 50.0 µM) it was 73.7% (active).
Consider `O=[N+]([O-])/C=C/c1cc2c(ccc3ccccc32)[nH]1`, for which the growth inhibition was 61% in assay [1] (setting [7]); 98% (active) in assay [1] (setting [8]); 82.7% (active) in assay [1] (at 50.0 µM); 94% (active) in assay [2] (setting [7]); 95% (active) in assay [2] (setting [8]); 92.2% (active) in assay [2] (at 50.0 µM). The growth inhibition is 88% (active) in assay [3] (setting [7]); 98% (active) in assay [3] (setting [8]); 94.5% (active) in assay [3] (at 50.0 µM); 37% in assay [4] (setting [7]); 92% (active) in assay [4] (setting [8]); 93.3% (active) in assay [4] (at 50.0 µM). In addition, the growth inhibition is 96% (active) in assay [5] (setting [7]); 98% (active) in assay [5] (setting [8]); 90.7% (active) in assay [5] (at 50.0 µM); 87% (active) in assay [6] (setting [7]); 97% (active) in assay [6] (setting [8]); 89% (active) in assay [6] (at 50.0 µM).
For `Cc1cc(O)cc2c1c(=O)c1ccccc1n2C`, the growth inhibition in assay [1] (setting [7]) was 15%; in assay [1] (setting [8]), 29%; in assay [1] (at 50.0 µM), 39%; in assay [2] (setting [7]) it was 15%; in assay [2] (setting [8]) it was 24%; in assay [2] (at 50.0 µM), 24.5%. In addition, the growth inhibition in assay [3] (setting [7]) is 20%; in assay [3] (setting [8]), 17%; in assay [3] (at 50.0 µM) it was 11.4%; in assay [4] (setting [7]), 15%; in assay [4] (setting [8]), 25%; in assay [4] (at 50.0 µM) it was 1.8%. Moreover, the growth inhibition was 18% in assay [5] (setting [7]); 25% in assay [5] (setting [8]); 2.4% in assay [5] (at 50.0 µM); 23% in assay [6] (setting [7]); 34% in assay [6] (setting [8]); 11.6% in assay [6] (at 50.0 µM).
Turning to `C#CC(CC(C)C)(CC(C)C)OC(=O)Nc1ccccc1`, the growth inhibition in assay [1] (setting [7]) was 5%; in assay [1] (setting [8]) it was 95% (active); in assay [1] (at 50.0 µM) it was 97.9% (active); in assay [2] (setting [7]), 1%; in assay [2] (setting [8]), 97% (active); in assay [2] (at 50.0 µM) it was 97.3% (active). The growth inhibition in assay [3] (setting [7]) was 4%; in assay [3] (setting [8]) it was 98% (active); in assay [3] (at 50.0 µM), 98.1% (active); in assay [4] (setting [7]), 3%; in assay [4] (setting [8]), 96% (active); in assay [4] (at 50.0 µM), 97.7% (active). Moreover, the growth inhibition was 3% in assay [5] (setting [7]); 94% (active) in assay [5] (setting [8]); 97.5% (active) in assay [5] (at 50.0 µM); -6% in assay [6] (setting [7]); 95% (active) in assay [6] (setting [8]); 97.3% (active) in assay [6] (at 50.0 µM).
On to `CN(C)/C=C(\C(=O)c1ccccc1)n1nc(-c2ccccc2)cc1-c1ccccc1`, for which the growth inhibition in assay [1] (setting [7]) was 15%; in assay [1] (setting [8]) it was 45%; in assay [1] (at 50.0 µM) it was 72.5% (active); in assay [2] (setting [7]), -4%; in assay [2] (setting [8]) it was 20%; in assay [2] (at 50.0 µM) it was 73.7% (active). The growth inhibition in assay [3] (setting [7]) is 11%; in assay [3] (setting [8]) it was 48%; in assay [3] (at 50.0 µM), 83.3% (active); in assay [4] (setting [7]) it was 22%; in assay [4] (setting [8]), 50%; in assay [4] (at 50.0 µM), 70.2% (active). Also, the growth inhibition in assay [5] (setting [7]) is -3%; in assay [5] (setting [8]), 38%; in assay [5] (at 50.0 µM), 74% (active); in assay [6] (setting [7]) it was 16%; in assay [6] (setting [8]), 54%; in assay [6] (at 50.0 µM), 81.3% (active).
On to `O=c1c2cnccc2cc2c3ccccc3ccn12`, for which the growth inhibition in assay [1] (setting [7]) was 47%; in assay [1] (setting [8]), 93% (active); in assay [1] (at 50.0 µM), 91.8% (active); in assay [2] (setting [7]), 12%; in assay [2] (setting [8]), 58%; in assay [2] (at 50.0 µM), 41.5%. The growth inhibition in assay [3] (setting [7]) is 9%; in assay [3] (setting [8]) it was 64%; in assay [3] (at 50.0 µM), 6.75%; in assay [4] (setting [7]), 3%; in assay [4] (setting [8]), 42%; in assay [4] (at 50.0 µM), 74.8% (active). Besides, the growth inhibition is 5% in assay [5] (setting [7]); 37% in assay [5] (setting [8]); 2.45% in assay [5] (at 50.0 µM); 26% in assay [6] (setting [7]); 87% (active) in assay [6] (setting [8]); 64% in assay [6] (at 50.0 µM).
On to `C/C(=N\NC(=O)N/N=C(\C)c1ccccn1)c1ccccn1`, for which the growth inhibition was 0% in assay [1] (setting [7]); 16% in assay [1] (setting [8]); -6.55% in assay [1] (at 50.0 µM); -18% in assay [2] (setting [7]); -16% in assay [2] (setting [8]); 16.8% in assay [2] (at 50.0 µM). In addition, the growth inhibition in assay [3] (setting [7]) was 7%; in assay [3] (setting [8]) it was 24%; in assay [3] (at 50.0 µM), 35.9%; in assay [4] (setting [7]), -21%; in assay [4] (setting [8]), 1%; in assay [4] (at 50.0 µM) it was 2.95%. Moreover, the growth inhibition in assay [5] (setting [7]) is 2%; in assay [5] (setting [8]) it was -13%; in assay [5] (at 50.0 µM), 35.5%; in assay [6] (setting [7]), 14%; in assay [6] (setting [8]) it was -6%; in assay [6] (at 50.0 µM), -5.95%.
For the molecule `Cc1ccc(S(=O)(=O)N/N=C2/CC[C@H](C(C)(C)C)C[C@@H]2C)cc1`, the growth inhibition was 9% in assay [1] (setting [7]); 96% (active) in assay [1] (setting [8]); 86.2% (active) in assay [1] (at 50.0 µM); -15% in assay [2] (setting [7]); 97% (active) in assay [2] (setting [8]); 90% (active) in assay [2] (at 50.0 µM). Further, the growth inhibition in assay [3] (setting [7]) was -2%; in assay [3] (setting [8]), 98% (active); in assay [3] (at 50.0 µM), 77.4% (active); in assay [4] (setting [7]), -35%; in assay [4] (setting [8]), 85% (active); in assay [4] (at 50.0 µM), 87.7% (active). For the same molecule, the growth inhibition is -18% in assay [5] (setting [7]); 97% (active) in assay [5] (setting [8]); 84.7% (active) in assay [5] (at 50.0 µM); -1% in assay [6] (setting [7]); 98% (active) in assay [6] (setting [8]); 76.3% (active) in assay [6] (at 50.0 µM).
